Data: ChEMBL document CHEMBL4513160, “CO-ADD screening of MMV (CH) - Small Polar Library”
Out of some 21,000 compounds screened, fewer than 10 showed an effect of 50% or more. A selection follows. Entries with a potency or affinity are not part of this list.

The compounds below were run on Acinetobacter baumannii. Conditions: Concentration 300 ug.mL-1; ASSAY_TEST Inhibition of Bacterial Growth; detection method Absorption (OD600); MEDIA CAMHB; plate type 384well; NBS; CORNING #3640; time 18 hr.
`CCC(=O)NCCc1noc(COC)n1` gave an Inhibition of 8.83%. `CCOc1cccc(C(C)NC(=O)CNC(C)=O)c1` (stereo not given) was tested, and the Inhibition was 8.25%. `CCC(=O)N1CCN(C(=O)CC2CCCCC2)CC1` showed an Inhibition of 6.05%. For `CC1Cc2ccccc2N1CCN` (stereo not given), the Inhibition was 14.26%. `O=C1Nc2ccccc2C1C1CCNCC1` (stereo not given) gave an Inhibition of 10.09%. `Cc1cc(C)cc(OCC(=O)N2CCN[C@H](C)C2)c1` showed an Inhibition of 8.4%. `CC1=C(c2ccco2)CN(CC(N)=O)CC1` was tested, and the Inhibition was 3.95%. For `O=C(Nc1cncc(Br)c1Cl)N1CCC(O)C1` (stereo not given), the Inhibition was -0.64%. `NCc1cccc(N2CC=CC2)c1` gave an Inhibition of 6.5%. `O=C(CCN1CCOCC1)Nc1cccc(Cl)c1` was tested, and the Inhibition was 5.94%. `O=C(Cn1ccnc1)Nc1ccc(OC(F)F)cc1` was tested, and the Inhibition was 8%. `CNC(=O)CSc1nnc(C2CC2)n1C` gave an Inhibition of 5.97%. For `CC(=O)c1c(C)[nH]c(C(=O)OCC(=O)N(C)C)c1C`, the Inhibition was 5.39%. `NCc1ccc(-c2ccccc2)o1` showed an Inhibition of 16.01%. Work on `CC(C)CCNC(=O)Nc1c[nH]c(=O)[nH]c1=O` yielded an Inhibition of 6.3%. `CCCNC(=O)Cn1ccnc1SC` was tested, and the Inhibition was 10.93%. For `CNC(=O)c1cccc(CN)n1`, the Inhibition was 9.63%. `CN(C)[C@H]1CN(C(=O)c2ccncc2)C[C@@H]1C1CC1` gave an Inhibition of 10.19%. Work on `CCn1cnnc1CC1CCCNC1` (stereo not given) yielded an Inhibition of 9.33%. Work on `Cc1ccc(OC2CCN(C(=O)[C@@H](C)N)CC2)cc1` yielded an Inhibition of 3.78%. For `CN[C@@H](C)C(=O)N1CC(Oc2ccccc2OC)C1`, the Inhibition was -2.39%. In the case of `CC(C)NC(=O)C(C)N` (stereo not given), the Inhibition is reported as 9.53%. Compound `NC(c1ccc(Cl)cc1)c1ncon1` (stereo not given) has an Inhibition of 6.75%. In the case of `O=C(Cn1ccc(=O)[nH]c1=O)NCc1cccnc1`, the Inhibition is reported as 6.41%. With `CCOc1cc(C)ccc1CN` the Inhibition was 7.86%. Work on `c1ncn(-c2ccc(NCC3CCOCC3)cc2)n1` yielded an Inhibition of 5.37%. For `Cc1nn(C)c2nc(NCCC(=O)N3CCCC3)sc12`, the Inhibition was 3.37%. Compound `CNC(=O)[C@H]1CC[C@H](CNC(=O)c2cn[nH]c2)CC1` has an Inhibition of 6.17%. For `CC(C)C(=O)N1CCC(N)C1` (stereo not given), the Inhibition was 3.38%. `Cc1nc(CN(C)C(=O)NCc2ccccc2)no1` showed an Inhibition of 6.9%. `CC(C)(C)OC(=O)N1CC(O)C1` showed an Inhibition of 5.37%. `COC(=O)c1ccc(NC(=O)N2CCOC(C)C2)cc1` (stereo not given) was tested, and the Inhibition was 6.27%. In the case of `CSc1ccc(OCCN(C)CC(N)=O)cc1`, the Inhibition is reported as 7.33%. In the case of `CCOC(=O)c1csc(CNC(=O)c2ccc(C)o2)n1`, the Inhibition is reported as 0.25%. `CN(CCN1CCCC1=O)C(=O)c1ccc(Br)cc1O` was tested, and the Inhibition was 1.38%. With `CN[C@@H](CC(C)C)C(=O)NCCCc1csc(N)n1` the Inhibition was -8.08%. `COCC(=O)N1CCN(Cc2csc(C)n2)CC1` showed an Inhibition of 2.61%. `CCC(NC(=O)C1CC1)(C(N)=O)C(C)C` (stereo not given) gave an Inhibition of 2.37%. For `Cc1cccc(NC(=O)C2COCCO2)c1` (stereo not given), the Inhibition was 1.93%. `CC(=O)N1CCCC(C(=O)NCCc2nnc(C)s2)C1` (stereo not given) gave an Inhibition of 6.35%. Compound `O=C(OCCC1CCCO1)c1ccncc1` (stereo not given) has an Inhibition of -0.58%. In the case of `O=C(CCC(F)(F)F)N[C@H]1CCCNC1`, the Inhibition is reported as 10.33%. `CC(=O)N(C)CC(=O)Nc1ccccc1N1CCCC1` gave an Inhibition of 8.57%. `CN(C)c1nccc(N(C)CCn2cccn2)n1` gave an Inhibition of 7.7%. For `CCN(C(=O)c1ccc(-c2ccco2)[nH]c1=O)C1CC1`, the Inhibition was 3.27%. Work on `COCC(=O)Nc1ccc(OCc2ccccn2)cc1` yielded an Inhibition of 4.72%. `COc1ccc(OCCN2CCNCC2)cc1` was tested, and the Inhibition was 8.28%. In the case of `CC(=O)NC(C(=O)N1CCSCC1)C(C)C` (stereo not given), the Inhibition is reported as 3.97%. Work on `CC(C)Oc1ncc(C(=O)N2CCC(O)CC2)cc1Cl` yielded an Inhibition of 1.14%. For `C[C@H](N)c1cccc(OCCN(C)C)c1`, the Inhibition was 5.56%. `C[C@@H]1CN(CCC(=O)NC2CCCC2)CC[C@]1(C)O` was tested, and the Inhibition was 3.95%. In the case of `O=S(=O)(CCN1CCN(c2nccs2)CC1)C(F)(F)F`, the Inhibition is reported as 11.95%. `CS(=O)(=O)C[C@H]1CCCN1` was tested, and the Inhibition was 4.73%. With `CN(C(=O)c1ccc2c(c1)NC(=O)CS2)C1CCCC1` the Inhibition was 10.76%. In the case of `CN(C(=O)CCn1cccn1)C1CCS(=O)(=O)C1` (stereo not given), the Inhibition is reported as 0.97%. `NCCNS(=O)(=O)c1ccc(F)cc1C(F)(F)F` showed an Inhibition of 9.19%. In the case of `CCn1cc(Br)c(C(C)=O)n1`, the Inhibition is reported as 15.72%. Work on `CCc1nccn1CCNC(=O)Cc1nonc1C` yielded an Inhibition of 6.19%. With `O=C(Nc1ncccc1O)c1cnns1` the Inhibition was 5.13%. In the case of `CN(C)CC[C@H](O)c1cccs1`, the Inhibition is reported as 11.43%. For `Cc1occc1C(=O)N1CCC(NC(=O)C2CC2)CC1`, the Inhibition was 4.82%. For `CC(=O)c1cccc(COC(=O)c2cccnc2)c1`, the Inhibition was 12%. In the case of `CC(C)c1noc(CN(C)C(=O)C2=NNC(=O)CC2)n1`, the Inhibition is reported as -1.48%. With `CSCC(=O)N1CCN(S(=O)(=O)N2CCOCC2)CC1` the Inhibition was -0.38%. `CCSc1nccc(N)n1` was tested, and the Inhibition was 18.01%. Compound `CS(=O)(=O)NCCc1nc2c(s1)CCCC2` has an Inhibition of 6.5%. Work on `CNC(=O)c1cccc(NCc2cccnc2)n1` yielded an Inhibition of 1.67%. `CCN(C(=O)C(C)O)C1CCCCC1` (stereo not given) showed an Inhibition of 7.15%. `CN(Cc1ccc(Oc2ccccc2)cc1)C(=O)CN` showed an Inhibition of 13.35%. For `Cn1cc(S(=O)(=O)NCc2ccco2)cn1`, the Inhibition was -0.88%. Compound `O=C1CCCc2sccc2N1` has an Inhibition of 14.86%. `CCCS(=O)(=O)N1C[C@@H](CN(C)CCO)[C@@H](CO)C1` gave an Inhibition of 1.24%. `CNC(=O)c1ccc(CNC(=O)c2ccoc2C)cc1` showed an Inhibition of 5.87%. Work on `COc1ccc(NC2CC(=O)N(C)C2=O)cc1OC` (stereo not given) yielded an Inhibition of 5.58%. With `CCN1CCCC1CNC(=O)c1csc(NC(C)=O)n1` (stereo not given) the Inhibition was -0.07%. Work on `NCC(=O)NCCN1CCCCC1` yielded an Inhibition of 9.69%. `CCn1nnnc1NCc1sccc1C` was tested, and the Inhibition was 11.07%. `CCOc1ncccc1C(=O)OC(C)C(=O)NC1CC1` (stereo not given) gave an Inhibition of 0.66%. In the case of `O=C(Nc1cccc(Cl)c1Cl)C1CCS(=O)(=O)C1` (stereo not given), the Inhibition is reported as -2.85%. With `CC(=O)c1cc[nH]c(=O)c1` the Inhibition was 3.77%. For `O=C(CNC1CC1)NC[C@H]1CCc2ccccc2O1`, the Inhibition was 0.42%. With `Cc1ccc(CN(C)CC(=O)NCCC#N)o1` the Inhibition was 4.14%. Compound `COc1ccc(CC(=O)NCC(C)C)c(OC)c1` has an Inhibition of 9.02%. Compound `CCCn1nnnc1CSCc1ccccn1` has an Inhibition of 1.73%. `CCCOc1ccc2c(c1)CCN(C(=O)C(C)N)C2` (stereo not given) was tested, and the Inhibition was 14.38%.
